The whole screen tested about 16,000 compounds, of which about 4,000 (25%) were called active. About 26% were inconclusive and are not listed. Only a sample is shown. Values without a mark were called inactive. The call rests on the fitted dose curve; in most records, active means well fitted curve in the direction sought with a large enough effect; inconclusive means small, poorly fitted or top-dose-only effect, or effect the other way; inactive means no such curve, though single readings can be large or run the other way.
target: Cytochrome P450 2C9 (Homo sapiens) (UniProt P11712); test: Cytochrome panel assay with activity outcomes; settings: recombinant CYP, pro-luciferin dealkylation, luminescence, p450-cyp2c9; series mostly up to 57.1 µM; activity, negative = inhibition: at the top concentration
On the % scale 0 is the no-effect control and ±100 the full control effect.

Cytochrome P450 2C9 (Homo sapiens), sequence (P11712 whole entry, looked up): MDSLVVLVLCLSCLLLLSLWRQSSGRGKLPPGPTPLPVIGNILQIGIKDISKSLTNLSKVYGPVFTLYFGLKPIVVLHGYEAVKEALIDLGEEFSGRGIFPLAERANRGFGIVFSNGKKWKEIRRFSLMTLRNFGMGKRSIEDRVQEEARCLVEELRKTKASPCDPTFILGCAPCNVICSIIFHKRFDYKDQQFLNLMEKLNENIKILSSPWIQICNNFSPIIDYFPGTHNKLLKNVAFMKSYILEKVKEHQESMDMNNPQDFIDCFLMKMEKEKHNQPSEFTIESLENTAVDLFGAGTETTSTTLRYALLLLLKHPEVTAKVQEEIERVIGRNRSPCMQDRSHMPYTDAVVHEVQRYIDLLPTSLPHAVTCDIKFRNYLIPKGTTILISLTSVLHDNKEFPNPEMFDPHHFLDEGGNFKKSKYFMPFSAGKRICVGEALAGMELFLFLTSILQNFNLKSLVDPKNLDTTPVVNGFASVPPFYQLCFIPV

| Compound | activity, negative = inhibition | AC50 |
| --- | --- | --- |
| COc1cc(OC)cc(C(=O)Nn2cc(C(=O)N3CCN(C)CC3)c3ccccc3c2=O)c1 | – | 11.2 µM (active) |
| C/C(CCN1CCc2nc(-c3ccccc3)c(-c3ccccc3)cc2C1)=N\O[C@@H](C)c1cn([C@H](CO)Cc2ccccc2)nn1 | -23.3% [at 11.4 µM] | – |
| CN1CCN(c2ncc3nc(CCc4ccccc4)c(=O)n(Cc4cccs4)c3n2)CC1 | – | 25.1 µM (active) |
| Cn1cccc1C(=O)N1CCC[C@@]2(CCN(Cc3ccc(C#N)cc3)C2)C1 | – | inactive |
| Clc1ccccc1-c1ccc2ncnc(N3CCNCC3)c2c1 | -9.02% [at 2.29 µM] | – |
| O=C(c1ccccc1)N1CCSC1=S | -13.1% | – |
| COC(=O)C/C=C1\c2ccccc2[C@H](OC)[C@H]1C | 15.8% [at 11.4 µM] | – |
| C1CCN(CC[C@@H]2CCCCN2)CC1 | 12.5% [at 11.4 µM] | – |
| O=C(Nc1ccccc1)/C(=C\c1ccc2c(c1)OCO2)NC(=O)c1ccco1 | – | 10 µM (active) |
| O=c1c(-c2cccc(Cl)c2)nc2cncnc2n1C1CC1 | 20.6% | – |
| C/C(CCC(=O)OC[C@@H]1O[C@H](C#Cc2ccccc2)C=C[C@@H]1Oc1ccc(C)cc1)=N/OC[C@@H](O)[C@H]1O[C@H]2OC(C)(C)O[C@H]2[C@@H]1O | -25.1% [at 11.4 µM] | – |
| Cc1ccc(OCC(=O)Nc2ccc(S(=O)(=O)Nc3onc(C)c3C)cc2)cc1 | – | 17.8 µM (active) |
| COc1cccc(Nc2ncc3nc(-c4ccccc4)c(=O)n(C)c3n2)c1 | -3.42% | – |
| CCn1cc(C(=O)NCC(=O)OC)c2cc(OC)c(OC)cc2c1=O | -29.2% | – |
| NC(=O)C[C@H](N)C(N)=O | -1.03% [at 11.4 µM] | – |
| CO[C@@H]1/C=C\O[C@]2(C)Oc3c(C)c(O)c4c(O)c(cc(O)c4c3C2=O)NC(=O)/C(C)=C\C=C/[C@H](C)[C@@H](O)[C@H](C)[C@H](O)[C@H](C)[C@H](OC(C)=O)[C@@H]1C | -6.49% [at 11.4 µM] | – |
| NS(=O)(=O)c1ccc(NCc2ccccc2OCc2ccccc2F)cc1 | – | 3.98 µM (active) |
| Cc1c(C(=O)Nc2nccs2)sc2nc(-c3cccs3)cc(C(F)(F)F)c12 | – | 3.16 µM (active) |
| COc1ccc(OC)c2[nH]c(=O)c(CCNC(=O)c3ccc(S(=O)(=O)N4CCCC4)cc3)cc12 | – | 11.2 µM (active) |
| Cc1noc(C)c1-c1ccc2ncnc(N3CCN(C)CC3)c2c1 | -6.38% [at 2.29 µM] | – |
| COc1cc(C)cc2c(-c3c(O)cc(O)c4c3C[C@H](C)N[C@@H]4C)cc(-c3cc(-c4c(O)cc(O)c5c4C[C@H](C)N[C@@H]5C)c4cc(C)cc(OC)c4c3O)c(O)c12 | -22.5% [at 11.4 µM] | – |
| CC1(C)O[C@@H]2O[C@H]([C@H](O)CO/N=C3/[C@H]4O[C@@H]4[C@@H](O)[C@H]4[C@H]3CCn3c(=O)n(-c5ccccc5)c(=O)n34)[C@@H](O)[C@@H]2O1 | 15.4% [at 11.4 µM] | – |

| Compound | activity, negative = inhibition | AC50 |
| --- | --- | --- |
| CC(C)Cn1cnc2c(Sc3c([N+](=O)[O-])ncn3C)nc(N)nc21 | 29.4% [at 11.4 µM] | – |
| COC(=O)c1c(C)nc2ccccc2c1C(=O)O | -8.6% | – |
| c1cncc(CNc2ncn[nH]2)c1 | -1.61% [at 11.4 µM] | – |
| C(=Nc1cnc2ccccc2c1)c1ccc2ccccc2n1 | 3.29% [at 11.4 µM] | – |
| CCOC(=O)c1c(-c2ccccc2)nc2c(C)cccn12 | – | 11.2 µM (active) |
| Cc1[nH]nc(-c2ccc(OCc3cnn(-c4ccccc4)c3)cc2O)c1Oc1ccccc1F | – | 2 µM (active) |
| CC(C)(C)c1ccc(C(=O)NCCC(=O)NCc2ccco2)cc1 | – | 2.24 µM (active) |
| CC(C)CCNc1ncnc2[nH]ncc12 | 6.22% [at 11.4 µM] | – |
| COc1c2occc2c(OC)c2c(=O)cc(C)oc12 | -22.4% [at 25.6 µM] | – |
| Cc1noc(C)c1-c1cc(Nc2ccccc2)ncn1 | -12.1% [at 2.29 µM] | – |
| COCCSc1nnc(NC(=O)C(C)(C)C)s1 | -21.4% | – |
| O=C(O)CCSC1=NCCN1 | 2.01% [at 11.4 µM] | – |
| CSc1cccc(NC(=O)OC2CCCCCCCCCCC2)c1 | -17.7% [at 11.4 µM] | – |
| O=C(O)c1nnsc1COCc1ccccc1 | -2.96% [at 11.4 µM] | – |
| O=C(NNC(=S)NC(=O)c1cccnc1)c1ccccc1 | – | 5.62 µM (active) |
| N#CCCn1c(=O)c(-c2cc(F)cc(F)c2)nc2cnc(Nc3ccccc3)nc21 | 18.7% | – |
| CCc1ccc(NC(=O)C2CCN(S(=O)(=O)c3c(C)[nH]c(=O)[nH]c3=O)CC2)cc1 | -27.8% | – |
| Cc1ccc(N(C(=O)C(F)(F)F)C(C(=O)NC2CCCCC2)c2cccs2)cc1C (centres undefined) | -17.9% | – |
| O=C(CSC1CC(=O)N(CC(c2ccccc2)c2ccccc2)C1=O)Nc1ccc(Cl)cc1 (centres undefined) | – | 3.98 µM (active) |
| Fc1ccc(CSc2nnc(-c3cc4c(s3)-c3ccccc3CC4)o2)cc1 | – | 3.16 µM (active) |
| COCCN(C(=O)Nc1ccc(OC)cc1OC)C1CCN(C(C)=O)CC1 | -16.3% | – |
| Cc1cccc(OCCCC(=O)Nc2ccc(N3CCCCC3)cc2)c1 | -22.4% | – |
